# Measured values from PubChem BioAssay AID1159580 (chemical genetic matrix, 2015).
# About 2,000 (36%) of roughly 5,500 compounds were called active. About 18% were inconclusive and are not listed. This is one part of the list. Unmarked numbers belong to inactive results. Rule as the data show it: active = normalized growth mostly below about 0.91 (no sharp cut-off); inconclusive = no clear call, values can overlap the other calls; inactive = mostly above about 0.92.
# Assay: chemical genetic growth profiling, strain panel (AID 1159580);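 also: tested at 20 µM; growth read once vehicle control cultures reached saturation at 30 °C; 1 = growth at the plate median or of vehicle wells; lower values mean less growth of the strain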
# Conditions: S. cerevisiae deletion strains, growth OD
# [1] = locus YHR030C, strain SLT2, active compounds read low
# [2] = locus YHR079C, strain IRE1, active compounds read low
# [3] = locus YJL095W, strain BCK1, active compounds read low
# [4] = locus YJR066W, strain TOR1, active compounds read low
# [5] = locus YLR113W, strain HOG1, active compounds read low
# [6] = locus YNL183C, strain NPR1, active compounds read low
# [7] = locus YOR231W, strain MKK1, active compounds read low
# [8] = locus YPL256C, strain CLN2, active compounds read low
# [9] = locus YAL013W, strain DEP1, active compounds read low
# [10] = locus YAL040C, strain CLN3, active compounds read low
# [11] = locus YER002W, strain NOP16, active compounds read low
# [12] = locus YMR263W, strain SAP30, active compounds read low
# [13] = locus YNL153C, strain GIM3, active compounds read low
# [14] = locus YNL175C, strain NOP13, active compounds read low
# [15] = locus YNL197C, strain WHI3, active compounds read low
# [16] = locus YNL224C, strain SQS1, active compounds read low
# [17] = locus YNL322C, strain KRE1, active compounds read low
# [18] = locus YOR083W, strain WHI5 (second series), active compounds read low
# [19] = locus YPL055C, strain LGE1, active compounds read low
# [20] = locus YPL241C, strain CIN2, active compounds read low
# [21] = locus YJR075W, strain HOC1, active compounds read low
smiles,measurement,setting,value
C[N+](C)(C)C[C@H](O)CC(=O)[O-],normalized growth,[1],0.972
same,normalized growth,[2],0.984
same,normalized growth,[3],1.02
same,normalized growth,[4],0.923
same,normalized growth,[5],1.01
same,normalized growth,[6],0.923
same,normalized growth,[7],0.962
same,normalized growth,[8],0.961
NCCc1ccc(S(=O)(=O)F)cc1,normalized growth,[9],1
same,normalized growth,[10],1.01
same,normalized growth,[11],1.02
same,normalized growth,[12],1
same,normalized growth,[13],1.03
same,normalized growth,[14],1
same,normalized growth,[15],1.04
same,normalized growth,[16],1
same,normalized growth,[17],1.01
same,normalized growth,[18],0.997
same,normalized growth,[19],1.02
same,normalized growth,[20],1.01
CCCCCCCCCCCCCCCCC(C(=O)O)C(O)(CC(=O)O)C(=O)O (stereo not given),normalized growth,[1],0.501 (active)
same,normalized growth,[2],0.804 (active)
same,normalized growth,[3],0.581 (active)
same,normalized growth,[4],0.566 (active)
same,normalized growth,[5],0.48 (active)
same,normalized growth,[6],0.648 (active)
same,normalized growth,[7],0.836 (active)
same,normalized growth,[8],0.863
CCCC(CC(=O)O)(C(=O)O)c1ccccc1 (stereo not given),normalized growth,[9],1.01
same,normalized growth,"locus YBR229C, strain ROT2, active compounds read low",1
same,normalized growth,"locus YCL061C, strain MRC1, active compounds read low",1.01
same,normalized growth,"locus YDL101C, strain DUN1, active compounds read low",1.01
same,normalized growth,"locus YDR150W, strain NUM1, active compounds read low",1
same,normalized growth,"locus YEL061C, strain CIN8, active compounds read low",1.01
same,normalized growth,"locus YGR078C, strain PAC10, active compounds read low",1
same,normalized growth,"locus YGR229C, strain SMI1, active compounds read low",1.01
same,normalized growth,[1],1.12
same,normalized growth,"locus YHR087W, strain rtc3, active compounds read low",1
same,normalized growth,"locus YJR043C, strain POL32, active compounds read low",1.01
same,normalized growth,[21],1
same,normalized growth,"locus YLR039C, strain RIC1, active compounds read low",1.03
same,normalized growth,"locus YLR058C, strain SHM2 (second series), active compounds read low",1.01
same,normalized growth,"locus YLR085C, strain ARP6, active compounds read low",1.05
same,normalized growth,"locus YLR262C, strain YPT6, active compounds read low",1.02
same,normalized growth,"locus YML094W, strain GIM5, active compounds read low",1.02
same,normalized growth,"locus YMR219W, strain ESC1, active compounds read low",1.01
same,normalized growth,[12],1
same,normalized growth,[13],1
same,normalized growth,"locus YNL298W, strain CLA4 (second series), active compounds read low",1.03
same,normalized growth,[17],0.998
same,normalized growth,"locus YNR030W, strain Alg12, active compounds read low",1.01
same,normalized growth,[19],1.06
same,normalized growth,[20],1.02
same,normalized growth,"locus YPR135W, strain CTF4, active compounds read low",1.06
CCCCC[C@H](CC(=O)O)C(=O)O,normalized growth,[1],1.04
same,normalized growth,[2],1.03
same,normalized growth,[3],1.04
same,normalized growth,[4],1.03
same,normalized growth,[5],0.945
same,normalized growth,[6],0.989
same,normalized growth,[7],1.05
same,normalized growth,[8],1.02
CCCCCC(O)CCCC(=O)O (stereo not given),normalized growth,[10],1.02
same,normalized growth,"locus YCL061C, strain MRC1 (second series), active compounds read low",1.01
same,normalized growth,"locus YDR363W, strain ESC2, active compounds read low",1.01
same,normalized growth,[11],1.03
same,normalized growth,[21],1.02
same,normalized growth,[14],1.02
same,normalized growth,[15],1.05
same,normalized growth,[16],0.991
same,normalized growth,[18],1.06
O=C(O)CC(O)(CC(=O)O)C(=O)O,normalized growth,"locus YAL021C, strain ccr4, active compounds read low",1
same,normalized growth,"locus YAL026C, strain drs2, active compounds read low",1.01
same,normalized growth,"locus YAL030W, strain snc1, active compounds read low",1
same,normalized growth,"locus YBL061C, strain skt5, active compounds read low",1.01
same,normalized growth,"locus YBR009C, strain hhf1, active compounds read low",1
same,normalized growth,"locus YBR023C, strain chs3, active compounds read low",1.01
same,normalized growth,"locus YBR171W, strain sec66, active compounds read low",1.01
same,normalized growth,"locus YBR231C, strain swc5, active compounds read low",1.01
same,normalized growth,"locus YBR279W, strain paf1, active compounds read low",1
same,normalized growth,"locus YCL011C, strain gbp2, active compounds read low",1.01
same,normalized growth,"locus YCL016C, strain dcc1, active compounds read low",0.997
same,normalized growth,"locus YCL069W, strain vba3, active compounds read low",1.01
same,normalized growth,"locus YCR088W, strain abp1, active compounds read low",1.02
same,normalized growth,"locus YDL005C, strain med2, active compounds read low",1.01
same,normalized growth,"locus YDL040C, strain nat1, active compounds read low",1.01
same,normalized growth,"locus YDR001C, strain nth1, active compounds read low",0.998
same,normalized growth,"locus YDR069C, strain doa4, active compounds read low",1.03
same,normalized growth,"locus YDR137W, strain rgp1, active compounds read low",1
same,normalized growth,"locus YDR159W, strain sac3, active compounds read low",1
same,normalized growth,"locus YDR195W, strain ref2",1.05
same,normalized growth,"locus YDR297W, strain sur2, active compounds read low",0.994
same,normalized growth,"locus YDR334W, strain swr1, active compounds read low",1
same,normalized growth,"locus YDR335W, strain msn5, active compounds read low",1.01
same,normalized growth,"locus YDR392W, strain spt3, active compounds read low",0.966
same,normalized growth,"locus YEL003W, strain gim4, active compounds read low",0.998
same,normalized growth,"locus YEL037C, strain rad23, active compounds read low",1.01
same,normalized growth,"locus YEL061C, strain CIN8 (second series), active compounds read low",1
same,normalized growth,"locus YER015W, strain faa2, active compounds read low",1.02
same,normalized growth,"locus YER016W, strain bim1, active compounds read low",1.01
same,normalized growth,"locus YER111C, strain swi4, active compounds read low",1.01
same,normalized growth,"locus YER155C, strain BEM2 (second series), active compounds read low",1.05
same,normalized growth,"locus YFR010W, strain ubp6, active compounds read low",1.02
same,normalized growth,"locus YGL167C, strain pmr1, active compounds read low",1.01
same,normalized growth,"locus YGL173C, strain kem1, active compounds read low",0.999
same,normalized growth,"locus YGL227W, strain vid30, active compounds read low",1.01
same,normalized growth,"locus YGL240W, strain doc1, active compounds read low",1.02
same,normalized growth,"locus YGL253W, strain hxk2, active compounds read low",0.997
same,normalized growth,"locus YHR013C, strain ard1, active compounds read low",1
same,normalized growth,"locus YHR027C, strain rpn1, active compounds read low",1.01
same,normalized growth,[1],0.979
same,normalized growth,[2],0.995
same,normalized growth,"locus YHR142W, strain chs7, active compounds read low",0.993
same,normalized growth,"locus YJL092W, strain hpr5, active compounds read low",1.01
same,normalized growth,"locus YJL095W, strain BCK1 (second series), active compounds read low",1.02
same,normalized growth,[3],1.02
same,normalized growth,"locus YJL115W, strain asf1, active compounds read low",1.03
same,normalized growth,"locus YJL129C, strain trk1, active compounds read low",1.03
same,normalized growth,"locus YJL154C, strain vps35, active compounds read low",1.01
same,normalized growth,"locus YJL164C, strain tpk1, active compounds read low",1
same,normalized growth,"locus YJL166W, strain qcr8, active compounds read low",1.03
same,normalized growth,"locus YJL187C, strain SWE1, active compounds read low",1.01
same,normalized growth,[4],0.953
same,normalized growth,"locus YKL160W, strain elf1, active compounds read low",1.01
same,normalized growth,"locus YKR026C, strain gcn3, active compounds read low",1.01
same,normalized growth,"locus YKR091W, strain srl3, active compounds read low",1.01
same,normalized growth,"locus YLL001W, strain dnm1, active compounds read low",1.01
same,normalized growth,"locus YLL026W, active compounds read low",0.999
same,normalized growth,"locus YLL041C, strain sdh2, active compounds read low",1.01
same,normalized growth,"locus YLR027C, strain aat2, active compounds read low",1
same,normalized growth,[5],1.02
same,normalized growth,"locus YLR221C, strain rsa3, active compounds read low",0.988
same,normalized growth,"locus YLR258W, strain gsy2, active compounds read low",1.01
same,normalized growth,"locus YLR262C, strain YPT6 (second series), active compounds read low",1.02
same,normalized growth,"locus YLR320W, strain mms22, active compounds read low",0.998
same,normalized growth,"locus YLR342W, strain FKS1, active compounds read low",1.02
same,normalized growth,"locus YLR357W, strain rsc2, active compounds read low",1
same,normalized growth,"locus YLR370C, strain arc18, active compounds read low",0.982
same,normalized growth,"locus YLR384C, strain iki3, active compounds read low",1.01
same,normalized growth,"locus YML120C, strain ndi1, active compounds read low",1.01
same,normalized growth,"locus YMR058W, strain fet3, active compounds read low",1.01
same,normalized growth,"locus YMR125W, strain sto1, active compounds read low",1.02
same,normalized growth,"locus YMR129W, active compounds read low",1.01
same,normalized growth,"locus YMR205C, strain PFK2, active compounds read low",1.01
same,normalized growth,"locus YMR231W, strain pep5, active compounds read low",1.01
same,normalized growth,"locus YNL071W, strain lat1, active compounds read low",1
same,normalized growth,[6],0.98
same,normalized growth,"locus YNL209W, strain ssb2, active compounds read low",0.998
same,normalized growth,"locus YNL248C, strain rpa49, active compounds read low",1.01
same,normalized growth,"locus YNL322C, strain KRE1 (second series), active compounds read low",1
same,normalized growth,"locus YNR049C, strain mso1, active compounds read low",1
same,normalized growth,"locus YOR001W, strain rrp6, active compounds read low",1.04
same,normalized growth,"locus YOR070C, strain gyp1, active compounds read low",1.01
same,normalized growth,"locus YOR080W, strain dia2, active compounds read low",1.02
same,normalized growth,"locus YOR083W, strain WHI5, active compounds read low",1.02
same,normalized growth,"locus YOR106W, strain vam3, active compounds read low",1.02
same,normalized growth,[7],0.985
same,normalized growth,"locus YOR265W, strain rbl2, active compounds read low",1.01
same,normalized growth,"locus YOR270C, strain vph1, active compounds read low",0.988
same,normalized growth,"locus YOR290C, strain snf2, active compounds read low",0.99
same,normalized growth,"locus YPL051W, strain arl3, active compounds read low",1.01
same,normalized growth,"locus YPL078C, strain atp4, active compounds read low",1.03
same,normalized growth,"locus YPL106C, strain sse1, active compounds read low",1.01
same,normalized growth,"locus YPL240C, strain hsp82, active compounds read low",1
same,normalized growth,[8],0.968
